Measurements reported in PubChem BioAssay (NCATS).
Inconclusive results are not listed. Values without a mark were called inactive. Active and inactive are the calls of the source. Calls follow the shape of the dose curve; as a rule, active = well fitted curve in the direction sought with a large enough effect; inconclusive = small, poorly fitted or top-dose-only effect, or another doubt; inactive = no such curve, though single readings can be large; an effect the other way counts as inactive or inconclusive.

Tests used:
[1] = Primary qHTS for inhibitors of nuclear receptor binding SET domain protein 2 (NSD2) in an isogenic RCH-ACV NSD2 p.E1099K mutant (9B) (AID 1645876); conditions: RCH-ACV NSD2 E1099K (9B) viability, CellTiter-Glo, 72 h; series mostly up to 44.9 µM
[2] = Primary qHTS for inhibitors of nuclear receptor binding SET domain protein 2 (NSD2) in an RCH-ACV wild type WT cells (2C) (AID 1645877); conditions: RCH-ACV (leukaemia line) NSD2 WT (2C) viability, CellTiter-Glo, 72 h; series mostly up to 44.9 µM
% is scaled to controls: 0 for no effect and ±100 for the full control effect; potency is read from the fitted curve at half-maximal effect.
Also: nearly all actives have a fitted effect of over 70% in size.

Row | SMILES | Potency [1] | Potency [2] | activity change, negative = cell killing [2]
1 | CC(C)=CCC[C@](C)(O[C@@H]1O[C@H](CO[C@@H]2OC[C@@H](O)[C@H](O)[C@H]2O)[C@@H](O)[C@H](O)[C@H]1O)[C@H]1CC[C@]2(C)[C@@H]1[C@H](O)C[C@@H]1[C@@]3(C)CC[C@H](O[C@@H]4O[C@H](CO)[C@@H](O)[C@H](O)[C@H]4O)C(C)(C)[C@@H]3CC[C@]12C | inactive | inactive | 
2 | NC(=O)CCCSc1nc(N)nc(-c2c(Cl)cc3c4c(cccc24)COC3)n1 | 0.183 µM (active) | 0.23 µM (active) | 
3 | CC1(C)CC[C@]23CO[C@@]4(CCC5[C@@]6(C)CC[C@H](O[C@@H]7OC[C@H](O[C@@H]8O[C@H](CO)[C@@H](O)[C@H](O)[C@H]8O[C@@H]8OC[C@@H](O)[C@H](O)[C@H]8O)[C@H](O)[C@H]7O[C@@H]7O[C@H](CO)[C@@H](O)[C@H](O)[C@H]7O)[C@@](C)(CO)C6CC[C@@]5(C)[C@]4(C)C[C@H]2O)[C@@H]3C1 (stereo not given in full) | 1.54 µM (active) | 2.75 µM (active) | 
4 | CC1(C)CC[C@]2(C(=O)O)[C@H](O)C[C@]3(C)C(=CCC4[C@@]5(C)CC[C@H](O[C@@H]6O[C@H](CO[C@@H]7OC[C@H](O)[C@H](O)[C@H]7O[C@@H]7OC[C@H](O)[C@H](O)[C@H]7O)[C@@H](O)[C@H](O)[C@H]6O)C(C)(C)C5CC[C@]43C)[C@@H]2C1 (stereo not given in full) | 4.35 µM (active) |  | -24.5% [at 9.23 µM]
5 | C=CC(C)(O)CC/C=C(\C)C(=O)OC1C(O)C(CO)OC(OC(=O)C23CCC(C)(C)CC2C2=CCC4C5(C)CCC(OC6OC(COC7OCC(OC(C)=O)C(O)C7OC7OC(COC(C)=O)C(O)C(O)C7OC(C)=O)C(O)C(O)C6OC6OCC(O)C(O)C6O)C(C)(C)C5CCC4(C)C2(C)C(O)C3O)C1OC1OCC(OC2OCC(O)C(OC3OCC(O)C(O)C3O)C2O)C(O)C1O (stereo not given) | 0.792 µM (active) | 1.25 µM (active) | 
